Assay results published in publication PMC5700166.
Substitutions are numbered along the chain they refer to.

Columns and labels:
Assay in all cases: protein-binding microarray (PBM); PBM: ~300 nM protein, 6 mM HEPES pH 7.8, 80 mM KCl, 0.5 mM EDTA, 0.5 mM EGTA, 6% glycerol, 35 ng/ul poly-dIdC, 1% milk, 1 h, room temperature; Ap Aiptasia and Nv Nematostella (sea anemones) / Co Capsaspora / Aq Amphimedon (sponge) / Dm Drosophila / Hu human; RHD is the Rel homology domain; high values mean tight binding
Details in all cases: dsDNA, one strand shown
[1] = target: T1, GST-Ap-NF-kB RHD (Exaiptasia pallida (Aiptasia), UniProt A0A913YAJ5 2-422)
T1 sequence: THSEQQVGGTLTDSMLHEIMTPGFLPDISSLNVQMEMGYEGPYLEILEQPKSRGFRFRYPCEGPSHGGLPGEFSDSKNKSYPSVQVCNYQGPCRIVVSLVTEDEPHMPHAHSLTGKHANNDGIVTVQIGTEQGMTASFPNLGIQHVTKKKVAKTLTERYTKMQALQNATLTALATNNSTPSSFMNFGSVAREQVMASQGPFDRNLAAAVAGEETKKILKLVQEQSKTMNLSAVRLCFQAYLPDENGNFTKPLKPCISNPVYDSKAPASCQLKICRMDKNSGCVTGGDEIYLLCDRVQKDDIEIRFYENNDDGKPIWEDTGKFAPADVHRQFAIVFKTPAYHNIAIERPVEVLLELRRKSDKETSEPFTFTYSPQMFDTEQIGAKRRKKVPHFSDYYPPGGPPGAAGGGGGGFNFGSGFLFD

[2] = target: T2, GST-Nv-NF-kB (Cys allele) (Nematostella vectensis, UniProt E5G601 2-411)
T2 sequence: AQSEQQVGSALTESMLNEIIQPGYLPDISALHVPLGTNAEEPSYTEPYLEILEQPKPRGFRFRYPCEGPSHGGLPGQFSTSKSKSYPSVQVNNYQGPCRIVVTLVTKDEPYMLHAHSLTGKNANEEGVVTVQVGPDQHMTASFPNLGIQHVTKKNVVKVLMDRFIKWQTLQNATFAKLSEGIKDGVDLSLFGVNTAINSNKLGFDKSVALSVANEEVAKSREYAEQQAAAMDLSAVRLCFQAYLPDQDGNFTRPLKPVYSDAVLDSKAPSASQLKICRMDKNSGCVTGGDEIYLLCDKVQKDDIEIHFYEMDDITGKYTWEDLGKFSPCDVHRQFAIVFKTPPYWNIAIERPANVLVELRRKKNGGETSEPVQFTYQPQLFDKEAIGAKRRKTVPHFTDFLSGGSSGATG

[3] = target: T3, GST-Nv-NF-kB (Ser allele) (Nematostella vectensis, UniProt A7UNT2 2-411)
T3 sequence: T2 sequence with Q21R, C66S, S207N, E215Q, V217A, E225K, A268E, D399E

[4] = target: T4, GST-Co-NF-kB (Capsaspora owczarzaki, UniProt F1ARL5 200-546)
T4 sequence: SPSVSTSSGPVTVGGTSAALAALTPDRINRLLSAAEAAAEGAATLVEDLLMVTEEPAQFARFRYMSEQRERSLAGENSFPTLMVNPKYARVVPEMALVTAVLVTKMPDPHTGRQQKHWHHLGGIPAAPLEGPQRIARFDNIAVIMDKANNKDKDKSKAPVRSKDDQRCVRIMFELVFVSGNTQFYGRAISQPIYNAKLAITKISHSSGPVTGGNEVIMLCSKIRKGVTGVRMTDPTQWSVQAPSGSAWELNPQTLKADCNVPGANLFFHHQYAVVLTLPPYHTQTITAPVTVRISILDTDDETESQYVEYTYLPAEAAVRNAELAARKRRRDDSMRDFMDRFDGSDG

[5] = target: T5, GST-Dm-Relish (Drosophila melanogaster, UniProt Q94527 99-473)
T5 sequence: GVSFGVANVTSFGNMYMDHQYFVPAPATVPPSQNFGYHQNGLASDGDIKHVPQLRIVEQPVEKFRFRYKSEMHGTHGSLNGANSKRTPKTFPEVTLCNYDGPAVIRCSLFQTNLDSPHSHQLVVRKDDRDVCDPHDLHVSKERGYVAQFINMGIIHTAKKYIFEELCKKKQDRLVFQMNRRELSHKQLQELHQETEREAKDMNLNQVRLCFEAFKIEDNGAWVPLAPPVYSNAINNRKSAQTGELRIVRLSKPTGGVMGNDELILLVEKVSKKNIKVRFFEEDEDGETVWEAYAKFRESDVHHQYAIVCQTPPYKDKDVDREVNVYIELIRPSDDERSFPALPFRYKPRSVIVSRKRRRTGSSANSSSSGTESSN

[6] = target: T6, GST-Aq-NF-kB (Amphimedon queenslandica, UniProt A9Y5G7 2-389)
T6 sequence: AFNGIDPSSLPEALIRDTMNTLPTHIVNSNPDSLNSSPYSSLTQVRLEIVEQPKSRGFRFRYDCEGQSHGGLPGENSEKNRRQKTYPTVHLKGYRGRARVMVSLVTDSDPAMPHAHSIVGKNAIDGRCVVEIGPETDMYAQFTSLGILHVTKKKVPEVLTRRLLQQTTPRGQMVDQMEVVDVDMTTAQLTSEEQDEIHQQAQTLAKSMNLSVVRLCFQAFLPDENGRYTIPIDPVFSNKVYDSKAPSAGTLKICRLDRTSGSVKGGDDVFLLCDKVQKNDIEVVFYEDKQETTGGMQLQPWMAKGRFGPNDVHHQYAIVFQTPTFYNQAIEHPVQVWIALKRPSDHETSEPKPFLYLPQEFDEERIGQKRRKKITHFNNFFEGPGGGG

[7] = target: GST-Hu-p50 (Homo sapiens, UniProt P19838 7-356)
Sequence of GST-Hu-p50 (P19838 7-356): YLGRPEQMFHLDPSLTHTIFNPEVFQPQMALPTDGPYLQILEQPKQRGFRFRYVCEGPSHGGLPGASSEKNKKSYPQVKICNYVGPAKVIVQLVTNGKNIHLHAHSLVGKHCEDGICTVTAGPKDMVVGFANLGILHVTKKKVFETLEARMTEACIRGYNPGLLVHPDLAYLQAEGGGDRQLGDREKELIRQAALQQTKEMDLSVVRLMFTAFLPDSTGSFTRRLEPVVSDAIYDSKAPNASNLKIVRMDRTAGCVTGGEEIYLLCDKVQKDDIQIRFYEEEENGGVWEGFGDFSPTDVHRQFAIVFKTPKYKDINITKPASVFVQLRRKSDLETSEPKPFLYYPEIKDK

Sequence	binding signal [1] [z-score]	binding signal [2] [z-score]	binding signal [3] [z-score]	binding signal [4] [z-score]	binding signal [5] [z-score]	binding signal [6] [z-score]	binding signal [7] [z-score]
CCGATTAACATCAAATAATCCCCTGATGTTAATCGGGTCTTGATTCGCTTGACGCTGCTG	8.76	10	10.6	5.91	7.99	7.75	6.78
CCGATTAACATCAAAATTTCCCCTGATGTTAATCGGGTCTTGATTCGCTTGACGCTGCTG	10.2	11.6	14.6	10.6	8.41	8.46	7.8
CCGATTAACATCAAGATATTCCCTGATGTTAATCGGGTCTTGATTCGCTTGACGCTGCTG	4.46	4.57	5.05	3.05	2.34	4.02	2.44
CCGATTAACATCAGGCATTCCCCTGATGTTAATCGGGTCTTGATTCGCTTGACGCTGCTG	6.9	8.51	7.12	3.19	7.67	7.93	5.74
CCGATTAACATCAGGCAGTCCCCTGATGTTAATCGGGTCTTGATTCGCTTGACGCTGCTG	5.54	4.49	3.59	1.33	4.55	5.52	4.48
CCGATTAACATCAGGGGGGTGTATGATGTTAATCGGGTCTTGATTCGCTTGACGCTGCTG	3.69	3.97	4.14	4.29	4.17	4.24	3.91
CCGATTAACATCAGGGATATACCTGATGTTAATCGGGTCTTGATTCGCTTGACGCTGCTG	3.17	3.3	1.91	1.14	6.4	5.31	1.99
CCGATTAACATCAGGGTAAACCCTGATGTTAATCGGGTCTTGATTCGCTTGACGCTGCTG	3.1	4.05	2.62	2.45	5.92	6.52	2.7
CCGATTAACATCAAGGGGGGAATTGATGTTAATCGGGTCTTGATTCGCTTGACGCTGCTG	7.34	7.02	7.25	7.24	5.11	5.89	6.3
CCGATTAACATCAGGGGCATACCTGATGTTAATCGGGTCTTGATTCGCTTGACGCTGCTG	3.84	4.44	1.94	1.44	3.9	6.89	2.64
CCGATTAACATCACCCGCCCCCCTGATGTTAATCGGGTCTTGATTCGCTTGACGCTGCTG	4.08	4.08	2.95	4.02	4.78	4.22	3.85
CCGATTAACATCAATACTTCCCCTGATGTTAATCGGGTCTTGATTCGCTTGACGCTGCTG	5.61	7.52	9.37	6.89	7.81	5.35	6.19
CCGATTAACATCATGGGGAAAAATGATGTTAATCGGGTCTTGATTCGCTTGACGCTGCTG	5.03	6.62	8.82	9.78	2.39	4.9	5.43
CCGATTAACATCAGGGGGAACTATGATGTTAATCGGGTCTTGATTCGCTTGACGCTGCTG	6.91	5.64	7.61	9.06	4.89	4.97	5.9
CCGATTAACATCAGCATCCCCCCTGATGTTAATCGGGTCTTGATTCGCTTGACGCTGCTG	5.21	4.99	4.67	4.85	4.52	4.67	5.05
CCGATTAACATCAGGGGGCGGGATGATGTTAATCGGGTCTTGATTCGCTTGACGCTGCTG	3.64	4	3.53	2.28	3.49	4.03	4.21
CCGATTAACATCACGGGGAAAACTGATGTTAATCGGGTCTTGATTCGCTTGACGCTGCTG	7.27	7.6	9.43	10.2	5.68	5.55	5.8
CCGATTAACATCACCGTGGGAAATGATGTTAATCGGGTCTTGATTCGCTTGACGCTGCTG	1.9	2.4	2.68	3.18	1.32	1.95	2.29
CCGATTAACATCAGATTCCCCCCTGATGTTAATCGGGTCTTGATTCGCTTGACGCTGCTG	8.5	7.01	8.24	10	6.72	6.38	7.1
CCGATTAACATCAAGACTTTCCCTGATGTTAATCGGGTCTTGATTCGCTTGACGCTGCTG	4.06	5.48	5.59	2.92	2.82	6.09	4.12
CCGATTAACATCAAATAAGTCCCTGATGTTAATCGGGTCTTGATTCGCTTGACGCTGCTG	4.69	6.71	7	1.42	5.96	6.24	4.56
CCGATTAACATCAGGGGAAAAAATGATGTTAATCGGGTCTTGATTCGCTTGACGCTGCTG	6.24	8.26	10.4	11.1	4.87	6.42	6.22
CCGATTAACATCAGAAACCCCCCTGATGTTAATCGGGTCTTGATTCGCTTGACGCTGCTG	9.47	7.7	7.63	3.94	9.65	7.6	6.97
